This is one part of a sample in which hits are shown more often than they occur.
Shiga inhibitor: blocks Shiga toxin action in Vero cells. Vero cells, Shiga toxin protein synthesis inhibition reporter. inhibition, % at 38.7 µM. 290,000 tested, 9.2% active; in the data active means inhibition mostly above about 28%, no sharp cut-off; inactive means mostly below about 43%; further: 0% is about no effect
CHX counter: counter-screen hit for Shiga toxin inhibitors, cycloheximide. cell reporter, cycloheximide protein synthesis inhibition counterscreen. max response, %. 300,000 tested, 12% active. AID 2314; in the data active means max response mostly above about 13%, no sharp cut-off; inactive means mostly below about 14%; further: read at 38.3 µM for the half of the compounds with a filed dose; 0% is about no effect
NS1 inh: blocks influenza NS1 protein function; Potency, µM (top dose mostly 46.1 µM), for inactives: at the top dose activity, positive = more growth; 270,000 tested, 0.4% active; AID 2326; calls by dose curve; further: potency means the concentration at half of the fitted maximal effect; actives are rising curves; nearly all actives have a fitted effect of over 50% in size
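Compounds were scored for reversing the slow growth caused by influenza A NS1 in S. cerevisiae, measured by optical density at 600 nm. Assay medium contained 2% galactose at pH 6.0; NS1-free yeast of the same strain were the positive control.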
AmpC detergent: AmpC beta-lactamase inhibition with detergent present; AID 485294; P00811; AmpC hydrolysis of nitrocefin, absorbance 480 nm, 0.01% Triton; 370,000 tested, 0.041% active; Potency, µM (doses to about 114 µM), inactives show at the top dose activity change, negative = inhibition, most hits filed as inhibitors;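 further: potency means the concentration at half of the fitted maximal effect; 0% = no-compound wells and -100% = no-enzyme wells; nearly all actives have a fitted effect of over 25% in size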
Target sequence (P00811 whole entry, looked up): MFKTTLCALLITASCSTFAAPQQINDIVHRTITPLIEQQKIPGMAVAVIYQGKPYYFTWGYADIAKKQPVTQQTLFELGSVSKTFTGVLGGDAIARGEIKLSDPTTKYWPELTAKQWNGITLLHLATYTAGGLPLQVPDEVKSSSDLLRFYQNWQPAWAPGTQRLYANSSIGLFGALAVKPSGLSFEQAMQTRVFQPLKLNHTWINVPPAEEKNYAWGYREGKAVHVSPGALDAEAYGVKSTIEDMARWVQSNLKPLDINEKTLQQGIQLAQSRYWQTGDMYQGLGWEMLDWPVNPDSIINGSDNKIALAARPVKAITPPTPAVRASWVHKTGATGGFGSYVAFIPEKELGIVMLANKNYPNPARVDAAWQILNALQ
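AmpC (5.3 nM in the dispensed reagent) in 20 mM phosphate pH 7.0 with 0.01% (detergent screen) or 0.0001% Triton X-100 was preincubated with compounds for 15 min at room temperature. Nitrocefin was then added from an 800 uM solution, and hydrolysis was followed at 480 nm.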
AmpC no deterg: AmpC beta-lactamase inhibition without detergent; P00811; AmpC nitrocefin hydrolysis, absorbance 480 nm, 0.0001% Triton; Potency, µM (series often up to 57.1 µM), for inactives: top-dose activity change, negative = inhibition, hits mostly inhibitors; 330,000 tested, 0.52% active;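 further: potency means the concentration at half of the fitted maximal effect; plate controls were no compound for no effect and no enzyme for full effect; nearly all actives have a fitted effect of over 20% in size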
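AmpC (5.3 nM in the dispensed reagent) in 20 mM phosphate pH 7.0 with 0.01% (detergent screen) or 0.0001% Triton X-100 was preincubated with compounds for 15 min at room temperature. Nitrocefin was then added from an 800 uM solution, and hydrolysis was followed at 480 nm.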
* hit, by the source's call; ? = inconclusive; / = no result given; + = active, no number; [ ] = dose if it differs, or a comment. Unless noted, the call rests on the fitted dose curve; in most records, active means well fitted curve in the direction sought with a large enough effect; inconclusive means small, poorly fitted or top-dose-only effect, or another doubt; inactive means no such curve, though single readings can be large; an effect the other way counts as inactive or inconclusive.

SMILES | Shiga inhibitor | CHX counter | NS1 inh | AmpC detergent | AmpC no deterg
O=C(c1cc(-c2ccc3c(c2)OCO3)on1)N1CCOCC1 | + | 20* | -3% | -5% | -13%
COc1ccc(N2CC(NC(=O)c3ccc4c(c3)OCO4)CC2=O)cc1OC (stereo unspecified) | / | / | / | 1% | /
O=C1NC(=O)/C(=C\c2ccc(Br)o2)S1 | 20* | 23* | -94% | 2% | -25%
CCOC(=O)C1(Cc2ccc(OC)cc2)CCN(C(=O)c2sc(C)nc2C)CC1 | 18 | -1 | -5% | 0% | 132%
COc1ccc(Cc2nnc(SCc3c(C)noc3C)n2C2CCCCC2)cc1OC | 51* | 13 | -3% | ? | 66%
Cc1ccc(Nc2cc(C)c(C#N)c3nc4ccccc4n23)c(C)c1 | / | / | / | 21% | /
Cn1cc(-c2cc3n(n2)CCC(=O)N3CCCC(=O)NCc2ccccc2)c2ccccc21 | / | / | / | 27% | /
COc1ccc(OCC(=O)Nc2cc3oc4ccccc4c3cc2OC)cc1 | -11 | -2 | ? | ? | -19%
CC(C(=O)Nc1ccc(C(N)=O)cc1)N1C(=O)c2ccccc2S1(=O)=O (stereo unspecified) | / | / | / | -6% | -10%
CC(C)Cc1cc(C(=O)Nc2cc(Cl)ccc2Cl)no1 | 7 | -2 | -2% | ? | -10%
O=C1CC(NS(=O)(=O)c2cccs2)CN1c1ccc(F)cc1 (stereo unspecified) | / | / | / | ? | 32µM*
COC(=O)c1ccc(COc2ccc(Cl)cc2)o1 | 75* | 20* | -7% | ? | -20%
CCCC(=O)NCCc1c2n(c3ccc(OC)cc13)CCCc1ccccc1-2 | / | / | -11% | / | /
CCC(=O)C1=C(c2cccc([N+](=O)[O-])c2)N(C(=O)CC)n2c(nnc2-c2ccccc2)S1 | / | / | / | 7% | /
CCc1c2c(nc3ccc(OC)cc13)-c1nc3ccccc3c(=O)n1C2 | 45 | 21 | / | / | /
O=C(Cl)CCCCCCCC(=O)Cl | -8 | -10 | / | / | /
Oc1ccc(-c2csc(Nc3ccccn3)n2)c(O)c1 | 131* | 34* | -61% | -5% | -37%
O=C(CCCSc1ccccc1)Nc1nc(-c2ccco2)c(-c2ccco2)s1 | 25 | -3 | 23% | -5% | 28µM*
COCCNC(=O)c1ccc(Cn2c(SCC(=O)NC(C)C)nc3ccccc3c2=O)cc1 | / | / | / | 8% | /
CSc1ncccc1C(=O)OCc1ccccc1F | 67* | 22* | -17% | ? | -24%
COc1ccccc1C(=O)Nc1ccccc1C(=O)NCc1ccco1 | 11 | 32* | -4% | 5% | -18%
CCc1nc2oc3ccccc3c(=O)c2c(=O)n1-c1ccccc1 | 65* | 44* | -11% | -3% | -35%
Cc1ccc(C(=O)Nc2cccc(NC(=O)CN3CCCCC3)c2)cc1 | / | 14* | 0% | 0% | -14%
Cc1onc(-c2ccccc2Cl)c1C(=O)Nc1ccc(Br)cc1 | -12 | 6 | -33% | -3% | -31%
COc1cccc(/C=C/C(=O)Nc2ccc3nc(N4CCN(C)CC4)cc(C)c3c2)c1OC | / | / | / | -5% | /
SMILES | Shiga inhibitor | CHX counter | NS1 inh | AmpC detergent | AmpC no deterg
O=C(CCN1C(=O)c2ccccc2S1(=O)=O)Nc1cccc2ccccc12 | -3 | -4 | 5% | -2% | -10%
COc1ccc(C2=NOC(C(=O)NCC(C)C)C2)cc1 (stereo unspecified) | 61* | 45* | -10% | -15% | -4%
CC[C@@H](C)C(N)C(=O)O (stereo partly specified) | 5 | -3 | / | / | /
O=C(Nc1cccnc1)c1ccc(Oc2ccccc2)cc1 | 38* | 34* | -39% | ? | -8%
COc1ccc(C2c3[nH]c4ccccc4c3CCN2C(=O)c2ccccc2C(C)=O)c(F)c1 (stereo unspecified) | 29* | 18* | 7% | ? | 106%
O=C(O)Cn1nnc(-c2cccs2)n1 | -18 | -2 | 10% | -10% | -21%
CC(=O)c1cccc(NC(=O)c2cccc(NC(=O)c3ccco3)c2)c1 | / | 4 | 11% | 1% | -21%
CCCNC(=O)Nc1ccc2c(c1)nc(C)n2C | 33 | 17 | ? | -9% | -20%
COCCNC(=O)[C@H]1N2C(=O)c3ccccc3C2SC1(C)C (stereo partly specified) | -6 | -3 | -1% | -8% | 2%
Cc1c(Cl)cccc1NC(=S)NCc1cccn1C | -9 | 52* | 14% | 3% | -26%
NC(N)=NS(=O)(=O)c1ccc(NC(=S)NC(=O)Cc2ccc(Cl)cc2)cc1 | -1 | -1 | -6% | ? | 10µM*
C/C(=N\NC(=O)c1cc(C(C)(C)C)[nH]n1)C12CC3CC(CC(C3)C1)C2 | 19 | 23* | 0% | 3% | -26%
COc1cc(/C=N/NC(=O)COc2ccc(C)cc2)ccc1OC(=O)c1cccs1 | 13 | 16* | ? | -12% | -26%
Cc1sc(N/N=C/c2ccco2)nc1-c1ccccc1 | 91* | 27* | 14% | -8% | -37%
Cc1cccc(-c2noc(-c3ccc(NCc4ccccc4)c([N+](=O)[O-])c3)n2)c1 | / | / | / | -2% | /
CCC(C)(C)NC(=O)C(c1ccc(OC)cc1)N(C(=O)CCC(=O)Nc1cc(C)on1)c1cc(OC)ccc1OC (stereo unspecified) | 7 | -3 | -2% | -13% | 116%
O=S1(=O)N[C@H]2CC[C@@H]3NS(=O)(=O)N[C@H]4CC[C@H](N1)N4S(=O)(=O)N23 | / | / | 4% | / | /
CCC(=O)Nc1cccc(-c2cn3cccc(C)c3n2)c1 | 54* | 39* | 3% | -3% | -21%
CC(C)OC(=O)Cn1nnc2c(cnn2-c2ccccc2)c1=O | 65* | 46* | 4% | ? | -11%
O=C(NC(=S)N1CCN(c2ccccc2)CC1)c1ccccc1 | 2 | 8 | 17% | 2% | -8%
CN(CC(=O)Nc1ccccc1Cl)C(=O)COC(=O)c1nc(Cl)c(Cl)c(Cl)c1Cl | 53* | 45* | -35% | 5% | 84%
CC(=O)c1sc(NC(=O)c2cccc(C)c2)nc1C | 68* | 43* | / | -11% | -36%
CN(C)c1ccc(C(CNS(=O)(=O)c2ccc(Cl)cc2)N2CCCC2)cc1 (stereo unspecified) | / | / | / | -9% | /
CCOC(=O)N1CCN(C(=O)CSc2nnc(C3COc4ccccc4O3)o2)CC1 (stereo unspecified) | -7 | 1 | -11% | 2% | 49%
O=C(O)c1ccc(/C=N/n2cc(-c3ccccc3)[nH]c2=S)cc1 | -1 | 1 | 7% | -7% | -17%
COCCN1Cc2cc3cc(C)ccc3nc2SC1=Nc1ccc(OC)cc1 | 64* | 15* | 0% | 0% | 2%
Cc1cccc(C(=O)Oc2cccc3c(O)cccc23)c1 | -3 | -2 | -68% | ? | -48%
O=C(COC(=O)c1ccc(O)cc1O)c1ccc(Cl)cc1 | / | / | / | ? | -24%
O=C(CSc1cn(CCNC(=O)c2ccccc2)c2ccccc12)NCc1ccco1 | 53* | 36* | -6% | 1% | -22%

Screening data (PubChem BioAssay)
